Data from PubChem BioAssay (NCI).
The panel holds about 79,000 compounds, 15% with a hit somewhere; the sample as a whole holds those more often. A number with no mark means an inactive call. The source made the active and inactive calls. Cut-off read from the data, not from the text of the source: active = growth inhibition above about 70%; inactive = the rest.

Assays:
[1] = NCI Yeast Anticancer Drug Screen. Data for the rad52 strain (AID 147);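 note: 0% = growth of vehicle-treated control cultures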; conditions: S. cerevisiae rad52 mutant growth inhibition, active compounds read high
In short: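 Genetically altered yeast (DNA damage repair defect) treated with compound; inhibition calculated relative to vehicle.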

[2] = NCI Yeast Anticancer Drug Screen. Data for the wt1 strain (AID 149);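 note: 0% = growth of vehicle-treated wt1 cultures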; conditions: S. cerevisiae wt1 strain (SPY 50644) growth inhibition, active compounds read high
In short: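 Using yeast strain wt1, compound-induced growth inhibition was determined against vehicle-treated cultures.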

[3] = NCI Yeast Anticancer Drug Screen. Data for the rad50EPP+ strain (AID 151);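 note: 0% = growth of vehicle-treated control cultures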; conditions: S. cerevisiae rad50 mutant strain, active compounds read high
In short: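 Strain rad50EPP+; compound exposure; % growth inhibition vs vehicle.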

[4] = NCI Yeast Anticancer Drug Screen. Data for the mgt1 strain (AID 153); conditions: S. cerevisiae mgt1 mutant growth inhibition, active compounds read high
In short: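 Read-out: yeast growth inhibition vs vehicle control. Strain mgt1, drawn from a panel altered in DNA damage repair or cell cycle control.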

[5] = NCI Yeast Anticancer Drug Screen. Data for the rad50 strain (AID 155);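 note: 0% = growth of vehicle-only cultures of the same strain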; conditions: S. cerevisiae rad50 strain growth inhibition, active compounds read high
In short: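 Relative growth inhibition (compound vs vehicle) was measured in yeast with a defined repair-gene alteration.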

[6] = NCI Yeast Anticancer Drug Screen. Data for the mec2-1 strain (AID 157); conditions: S. cerevisiae mec2-1 strain, active compounds read high
In short: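 Cells of the genetically defined mec2-1 yeast strain are incubated with test compound. Inhibition of growth is calculated against vehicle-treated controls.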

[7] = NCI Yeast Anticancer Drug Screen. Data for the rad14 strain (AID 159);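 note: 0% = growth of vehicle-treated control cultures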; conditions: S. cerevisiae rad14 strain growth inhibition, active compounds read high
In short: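 Screen for anticancer potential: a yeast strain altered in DNA damage repair is grown with compound, and reduced growth is quantified against vehicle controls.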

[8] = NCI Yeast Anticancer Drug Screen. Data for the sgs1 mgt1 strain (AID 161);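 note: 0% = growth of cultures given vehicle only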; conditions: S. cerevisiae sgs1 mgt1 strain, active compounds read high
In short: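 Genetically altered yeast, compound exposure, growth inhibition relative to vehicle.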

[9] = NCI Yeast Anticancer Drug Screen. Data for the CLN2oe strain (AID 163);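 note: 0% = growth of vehicle-only control cultures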; conditions: S. cerevisiae CLN2oe strain, active compounds read high
In short: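 Strain altered in cell-cycle control, incubated with compound; growth compared to solvent-treated controls.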

[10] = NCI Yeast Anticancer Drug Screen. Data for the cln2 rad14 strain (AID 165);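 note: 0% = growth equal to vehicle treated cultures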; conditions: S. cerevisiae cln2 rad14 strain, active compounds read high
In short: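 The screen exposed genetically defined yeast (cln2 rad14) to test compounds and scored growth inhibition relative to vehicle-treated controls.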

[11] = NCI Yeast Anticancer Drug Screen. Data for the bub3 strain (AID 167); conditions: S. cerevisiae bub3 mutant strain, active compounds read high
In short: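 Screening used yeast with an engineered genetic alteration affecting cell cycle control. Compound-exposed cultures were compared with vehicle cultures, and reduced growth was taken as inhibition.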

[12] = NCI Yeast Anticancer Drug Screen. Data for the wt2 strain (AID 169);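 note: 0% = growth of vehicle-treated yeast cultures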; conditions: S. cerevisiae wt2 strain growth inhibition, active compounds read high
In short: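 Steps: yeast strain treated with compound; growth recorded; inhibition calculated relative to cultures given vehicle alone.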

[13] = NCI Yeast Anticancer Drug Screen. Data for the mlh1 strain (AID 171);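 note: 0% = growth of vehicle-treated control cultures of the same strain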; conditions: S. cerevisiae mlh1 strain growth inhibition, active compounds read high
In short: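 Yeast screen: mutant strain plus compound, growth scored against vehicle control wells.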

[14] = NCI Yeast Anticancer Drug Screen. Data for the sgs1 strain (AID 173);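 note: 0% = growth of vehicle-only control cultures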; conditions: S. cerevisiae sgs1 mutant, active compounds read high
In short: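 Inhibition of yeast growth served as the measure. The mutant strain was treated with each compound, and growth was normalised to cultures receiving vehicle alone.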

[15] = NCI Yeast Anticancer Drug Screen. Data for the mlh1 rad18 strain (AID 175); conditions: S. cerevisiae mlh1 rad18 strain growth inhibition, active compounds read high
In short: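 Compound-treated yeast growth, normalised to vehicle controls. Strain bears defined DNA repair mutations.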

[16] = NCI Yeast Anticancer Drug Screen. Data for the rad18 strain (AID 177); conditions: S. cerevisiae rad18 mutant growth inhibition, active compounds read high
In short: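 Inhibition values reflect reduced yeast growth compared with vehicle-treated controls, using a strain engineered with a DNA damage repair defect.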

[17] = at 5.0 µM (retest, dose inferred, filed as 0.5)
[18] = at 50.0 µM (retest, dose inferred, filed as 5.0)

`COc1ccc(N=c2cc(-c3ccccc3)oc3ccccc23)cc1` gave a growth inhibition ([1]; at 1.2 µM) of 1%, a growth inhibition ([1]; at 3.7 µM) of 2% and a growth inhibition ([1]; at 11.0 µM) of 1%. The growth inhibition ([1]; at 33.0 µM) was -1%, the growth inhibition ([1]; at 100.0 µM) was -3% and the growth inhibition ([2]; at 1.2 µM) was 0%. It also gave a growth inhibition ([2]; at 3.7 µM) of 1%, a growth inhibition ([2]; at 11.0 µM) of 2% and a growth inhibition ([2]; at 33.0 µM) of 1%. The growth inhibition ([2]; at 100.0 µM) was -6%, the growth inhibition ([3]; at 1.2 µM) was -1% and the growth inhibition ([3]; at 3.7 µM) was -3%. For the same compound, the growth inhibition ([3]; at 11.0 µM) was -5%, the growth inhibition ([3]; at 33.0 µM) was -2% and the growth inhibition ([3]; at 100.0 µM) was 16%. For the same compound, the growth inhibition ([4]; at 1.2 µM) was 0%, the growth inhibition ([4]; at 3.7 µM) was 1% and the growth inhibition ([4]; at 11.0 µM) was -2%. The growth inhibition ([4]; at 33.0 µM) was 13%, the growth inhibition ([4]; at 100.0 µM) was -6% and the growth inhibition ([5]; at 1.2 µM) was 0%. It also gave a growth inhibition ([5]; at 3.7 µM) of 0%, a growth inhibition [5, 17] of 11% and a growth inhibition ([5]; at 11.0 µM) of 1%. The growth inhibition ([5]; at 33.0 µM) was 0%, the growth inhibition [5, 18] was 3% and the growth inhibition ([5]; at 50.0 µM) was 57.5%. For the same compound, the growth inhibition ([5]; at 100.0 µM) was -4%, the growth inhibition ([6]; at 1.2 µM) was -3% and the growth inhibition ([6]; at 3.7 µM) was -2%. The growth inhibition [6, 17] was -4%, the growth inhibition ([6]; at 11.0 µM) was -3% and the growth inhibition ([6]; at 33.0 µM) was -4%. The growth inhibition [6, 18] was 6%, the growth inhibition ([6]; at 50.0 µM) was 27.6% and the growth inhibition ([6]; at 100.0 µM) was -7%. It also gave a growth inhibition ([7]; at 1.2 µM) of -3%, a growth inhibition ([7]; at 3.7 µM) of -3% and a growth inhibition ([7]; at 11.0 µM) of 0%. It also gave a growth inhibition ([7]; at 33.0 µM) of -2%, a growth inhibition ([7]; at 100.0 µM) of -5% and a growth inhibition [8, 17] of 1%. For the same compound, the growth inhibition [8, 18] was 17%, the growth inhibition ([8]; at 50.0 µM) was 87.1% (active) and the growth inhibition ([9]; at 1.2 µM) was -6%. It also gave a growth inhibition ([9]; at 3.7 µM) of -1%, a growth inhibition ([9]; at 11.0 µM) of -6% and a growth inhibition ([9]; at 33.0 µM) of -8%. The growth inhibition ([9]; at 100.0 µM) was -10%, the growth inhibition [10, 17] was -7% and the growth inhibition [10, 18] was -1%. The growth inhibition ([10]; at 50.0 µM) was 3.85%, the growth inhibition ([11]; at 1.2 µM) was -3% and the growth inhibition ([11]; at 3.7 µM) was -6%. The growth inhibition [11, 17] was -1%, the growth inhibition ([11]; at 11.0 µM) was -1% and the growth inhibition ([11]; at 33.0 µM) was -4%. The growth inhibition [11, 18] was -85%, the growth inhibition ([11]; at 50.0 µM) was 95.5% (active) and the growth inhibition ([11]; at 100.0 µM) was -1%. For the same compound, the growth inhibition ([12]; at 1.2 µM) was 0%, the growth inhibition ([12]; at 3.7 µM) was -2% and the growth inhibition ([12]; at 11.0 µM) was -1%. For the same compound, the growth inhibition ([12]; at 33.0 µM) was -3%, the growth inhibition ([12]; at 100.0 µM) was -6% and the growth inhibition ([13]; at 1.2 µM) was 0%. The growth inhibition ([13]; at 3.7 µM) was -1%, the growth inhibition ([13]; at 11.0 µM) was -1% and the growth inhibition ([13]; at 33.0 µM) was -4%. It also gave a growth inhibition ([13]; at 100.0 µM) of -5%, a growth inhibition ([14]; at 1.2 µM) of -1% and a growth inhibition ([14]; at 3.7 µM) of 1%. It also gave a growth inhibition ([14]; at 11.0 µM) of -2%, a growth inhibition ([14]; at 33.0 µM) of -3% and a growth inhibition ([14]; at 100.0 µM) of -4%.

For `CCCCS/C(=C(/C#N)C(N)=O)c1cc2c([nH]1)CCCC2`, the growth inhibition ([1]; at 1.2 µM) was 24%, the growth inhibition ([1]; at 3.7 µM) was 26% and the growth inhibition ([1]; at 11.0 µM) was 33%. The growth inhibition ([1]; at 33.0 µM) was 40%, the growth inhibition ([1]; at 100.0 µM) was 72% (active) and the growth inhibition ([2]; at 1.2 µM) was -9%. The growth inhibition ([2]; at 3.7 µM) was 0%, the growth inhibition ([2]; at 11.0 µM) was -8% and the growth inhibition ([2]; at 33.0 µM) was -12%. For the same compound, the growth inhibition ([2]; at 100.0 µM) was 56%, the growth inhibition ([3]; at 1.2 µM) was 11% and the growth inhibition ([3]; at 3.7 µM) was 13%. It also gave a growth inhibition ([3]; at 11.0 µM) of 11%, a growth inhibition ([3]; at 33.0 µM) of 22% and a growth inhibition ([3]; at 100.0 µM) of 31%. It also gave a growth inhibition ([4]; at 1.2 µM) of -7%, a growth inhibition ([4]; at 3.7 µM) of -21% and a growth inhibition ([4]; at 11.0 µM) of -21%. For the same compound, the growth inhibition ([4]; at 33.0 µM) was -14%, the growth inhibition ([4]; at 100.0 µM) was 49% and the growth inhibition ([5]; at 1.2 µM) was 25%. The growth inhibition ([5]; at 3.7 µM) was 23%, the growth inhibition [5, 17] was 16% and the growth inhibition ([5]; at 11.0 µM) was 24%. For the same compound, the growth inhibition ([5]; at 33.0 µM) was 28%, the growth inhibition [5, 18] was 30% and the growth inhibition ([5]; at 50.0 µM) was 41.2%. The growth inhibition ([5]; at 100.0 µM) was 48%, the growth inhibition ([6]; at 1.2 µM) was -8% and the growth inhibition ([6]; at 3.7 µM) was -22%. The growth inhibition [6, 17] was -1%, the growth inhibition ([6]; at 11.0 µM) was -17% and the growth inhibition ([6]; at 33.0 µM) was -34%. For the same compound, the growth inhibition [6, 18] was 13%, the growth inhibition ([6]; at 50.0 µM) was 62.4% and the growth inhibition ([6]; at 100.0 µM) was 52%. It also gave a growth inhibition ([7]; at 1.2 µM) of -11%, a growth inhibition ([7]; at 3.7 µM) of -9% and a growth inhibition ([7]; at 11.0 µM) of -13%. For the same compound, the growth inhibition ([7]; at 33.0 µM) was -16%, the growth inhibition ([7]; at 100.0 µM) was 62% and the growth inhibition [8, 17] was 9%. The growth inhibition [8, 18] was 31%, the growth inhibition ([8]; at 50.0 µM) was 60.5% and the growth inhibition ([9]; at 1.2 µM) was -21%. For the same compound, the growth inhibition ([9]; at 3.7 µM) was -19%, the growth inhibition ([9]; at 11.0 µM) was -18% and the growth inhibition ([9]; at 33.0 µM) was -32%. For the same compound, the growth inhibition ([9]; at 100.0 µM) was 56%, the growth inhibition [10, 17] was 8% and the growth inhibition [10, 18] was 24%. For the same compound, the growth inhibition ([10]; at 50.0 µM) was 54.2%, the growth inhibition ([11]; at 1.2 µM) was -37% and the growth inhibition ([11]; at 3.7 µM) was -36%. The growth inhibition [11, 17] was 4%, the growth inhibition ([11]; at 11.0 µM) was -30% and the growth inhibition ([11]; at 33.0 µM) was -6%. The growth inhibition [11, 18] was 71% (active), the growth inhibition ([11]; at 50.0 µM) was 83.5% (active) and the growth inhibition ([11]; at 100.0 µM) was 81% (active). For the same compound, the growth inhibition ([12]; at 1.2 µM) was -13%, the growth inhibition ([12]; at 3.7 µM) was -17% and the growth inhibition ([12]; at 11.0 µM) was -16%. The growth inhibition ([12]; at 33.0 µM) was 6%, the growth inhibition ([12]; at 100.0 µM) was 98% (active) and the growth inhibition ([13]; at 1.2 µM) was -13%. It also gave a growth inhibition ([13]; at 3.7 µM) of -19%, a growth inhibition ([13]; at 11.0 µM) of -30% and a growth inhibition ([13]; at 33.0 µM) of -36%. The growth inhibition ([13]; at 100.0 µM) was 54%, the growth inhibition ([14]; at 1.2 µM) was 12% and the growth inhibition ([14]; at 3.7 µM) was 17%. The growth inhibition ([14]; at 11.0 µM) was 18%, the growth inhibition ([14]; at 33.0 µM) was 22% and the growth inhibition ([14]; at 100.0 µM) was 72% (active). For the same compound, the growth inhibition [15, 17] was 13%, the growth inhibition [15, 18] was 46% and the growth inhibition ([15]; at 50.0 µM) was -32.3%. The growth inhibition ([16]; at 1.2 µM) was 0%, the growth inhibition ([16]; at 3.7 µM) was -13% and the growth inhibition ([16]; at 11.0 µM) was -24%. For the same compound, the growth inhibition ([16]; at 33.0 µM) was -19% and the growth inhibition ([16]; at 100.0 µM) was 44%.
